# Assay outcomes deposited in PubChem by The Scripps Research Institute Molecular Screening Center.
# Compounds with a hit are over-represented: about 1.3% of the library has one in this group of screens.
# PME-1 inh: PME-1 inhibitors via competitive probe labeling, primary screen, biochemical, fluorescence polarization, FP-Rh probe, HTS; Protein phosphatase methylesterase 1 (Homo sapiens), Q9Y570; recombinant PME-1; inhibition, % at 5.9 µM; 320,000 tested, 0.53% active;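 active = inhibition above the campaign mean of all compounds plus 3 SD, cut at about 26% in these data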;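 also: competitive labeling of PME-1 active site by serine hydrolase directed probe; 0% = PME-1 with DMSO and 100% = wells lacking PME-1 enzyme; inhibitors block probe labeling so polarization falls and inhibition rises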
# Target sequence (Q9Y570 whole entry, looked up): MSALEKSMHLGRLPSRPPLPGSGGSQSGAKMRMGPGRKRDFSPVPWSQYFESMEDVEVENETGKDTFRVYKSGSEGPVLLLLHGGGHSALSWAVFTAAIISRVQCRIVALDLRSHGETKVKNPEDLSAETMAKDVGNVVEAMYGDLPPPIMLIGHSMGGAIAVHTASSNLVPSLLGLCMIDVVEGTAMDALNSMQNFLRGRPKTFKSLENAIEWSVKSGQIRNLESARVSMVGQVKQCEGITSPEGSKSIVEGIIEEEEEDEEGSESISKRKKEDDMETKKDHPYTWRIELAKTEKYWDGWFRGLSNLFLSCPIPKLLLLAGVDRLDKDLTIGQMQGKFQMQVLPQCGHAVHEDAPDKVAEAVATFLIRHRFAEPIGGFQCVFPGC
# Fam108B counter: mouse Fam108B serine hydrolase inhibitors, primary screen, counter-screen for RBBP9 inhibitor project, biochemical, fluorescence polarization. recombinant Fam108B, FP-Rh probe fluorescence polarization. inhibition, % at 9.51 µM. 300,000 tested, 0.33% active;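 active = inhibition above the screen mean inhibition plus 3 SD, computed separately per campaign, cut at about 18% in these data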;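 also: inhibitors lower polarization as less probe binds the enzyme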
# PREPL inh: PREPL enzyme inhibitors, primary screen, biochemical, fluorescence polarization. recombinant PREPL, fluorescence polarization activity-based probe. AID 2751, 2010. inhibition, % at 5.96 µM. 320,000 tested, 0.68% active. Prolyl endopeptidase-like (Homo sapiens), Q4J6C6;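 also: 0% = enzyme with DMSO and 100% = wells lacking enzyme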
# LYPLA1 counter: LYPLA1 inhibitors, primary screen, counter-screen for PME1 inhibitor project, biochemical, fluorescence polarization, FP-Rh probe ABPP; 320,000 tested, 0.16% active; recombinant LYPLA1; inhibition, % at 5.9 µM; AID 2174, 2009; Acyl-protein thioesterase 1 (Homo sapiens), O75608;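 active = inhibition above the mean of all tested compounds plus 3 SD, set per campaign, cut at about 14% in these data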;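 also: inhibitors block serine hydrolase probe labeling of LYPLA1 so polarization falls; 0% = enzyme with DMSO and 100% = wells lacking LYPLA1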
# Target sequence (O75608 whole entry, looked up): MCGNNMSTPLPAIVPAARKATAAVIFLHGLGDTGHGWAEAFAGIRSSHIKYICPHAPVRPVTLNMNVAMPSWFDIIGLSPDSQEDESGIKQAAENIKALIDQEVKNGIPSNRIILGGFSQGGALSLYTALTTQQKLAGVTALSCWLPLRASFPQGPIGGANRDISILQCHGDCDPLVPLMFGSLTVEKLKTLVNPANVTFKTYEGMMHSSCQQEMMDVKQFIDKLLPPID
# LYPLA2 counter: LYPLA2 inhibitors, primary screen, counter-screen for PME1 inhibitor project, biochemical, fluorescence polarization, FP-Rh probe ABPP. 320,000 tested, 0.38% active. inhibition, % at 5.9 µM. AID 2177, 2009. recombinant LYPLA2;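 active = inhibition above the screen-wide mean plus 3 SD, limit set per campaign, cut at about 26% in these data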;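 also: 0% = LYPLA2 with DMSO and 100% = wells lacking LYPLA2 enzyme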
# LYPLA1 conf: LYPLA1 inhibitors, retest, confirmation, counter-screen for PME1 inhibitor project, biochemical, fluorescence polarization, FP-Rh probe ABPP | shares compounds with LYPLA1 counter | recombinant LYPLA1 | inhibition, % at 5.9 µM | 480 tested, 69% active;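 active = mean inhibition across replicates above the hit cutoff set in the primary screen, cut at about 15% in these data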;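 also: loss of FP-Rh probe labeling of LYPLA1 seen as lower polarization; 0% = LYPLA1 with DMSO and 100% = wells lacking LYPLA1 enzyme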
# LYPLA2 conf: LYPLA2 inhibitors, retest, confirmation, counter-screen for PME1 inhibitor project, biochemical, fluorescence polarization, FP-Rh probe ABPP. shares compounds with LYPLA2 counter. recombinant LYPLA2. inhibition, % at 5.9 µM. 1,100 tested, 72% active. AID 2232, 2010;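 active = mean inhibition across replicates above the hit cutoff set in the primary screen, cut at about 26% in these data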;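 also: blocked labeling of the enzyme by serine hydrolase FP-Rh probe lowers polarization; 0% = enzyme with DMSO and 100% = wells lacking LYPLA2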
# PREPL inh cf: human PREPL enzyme inhibitors, confirmation, biochemical, fluorescence polarization; recombinant PREPL, fluorescence polarization activity probe; 2,000 tested, 67% active; AID 2803, 2010; inhibition, % at 5.96 µM; shares compounds with PREPL inh;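 also: 0% = protein with DMSO and 100% = wells lacking protein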
# The depositor's hits bear a star; . = no result given. Rule as the data show it, unless noted: active = inhibition above about 43%; inactive = the rest.
SMILES,PME-1 inh,Fam108B counter,PREPL inh,LYPLA1 counter,LYPLA2 counter,LYPLA1 conf,LYPLA2 conf,others
Cc1ccc2[nH]c(C(=O)NN=C3CCCCC3)c(-c3ccccc3)c2c1,-3.9,0.0,11.6,-4.7,-17.2,.,.,
COc1ccc(CC(C)N2CCN(c3cccc(C(F)(F)F)c3)CC2)cc1OC (configuration not stated),0.2,3.8,9.0,24.9*,30.9*,32.0*,35.3*,
CC(OC(=O)CN1C(=O)c2ccccc2C1=O)C(=O)NC1CCCCC1 (configuration not stated),-2.5,-3.0,6.3,-1.2,-1.0,.,.,
C#CCOCCOCCOCCNc1nc(N2CCN(C(=O)CCCCCCCCCCNC(=O)Cn3cc(CCCCCN)nn3)CC2)nc(N2CCN(C(=O)CCCCCCCCCCNC(=O)[C@H]([C@@H](C)CC)n3cc(CCCCCN)nn3)CC2)n1,-4.3,-4.3,62.1*,3.1,31.0*,.,22.9,PREPL inh cf=56.5*
O=[N+]([O-])c1cccc(/C=N/N2CCN(Cc3ccc(Cl)cc3)CC2)c1,6.6,-0.4,30.4,28.6*,40.9*,36.5*,53.4*,
O=C(CCN1CCN(c2ccc([N+](=O)[O-])cc2)CC1)c1ccc(Cl)cc1,-1.4,-0.2,7.4,37.1*,72.5*,47.3*,78.9*,
Cc1nc(-c2cccc(NC(=O)c3ccc(-n4cccn4)cc3)c2)cs1,-12.1,.,-6.2,-5.2,-6.3,.,.,
O=C(CCN1C(=O)C2C3C=CC(C4CC34)C2C1=O)Nc1ccc(Cl)cc1O (configuration not stated),-13.6,-1.9,-6.0,-2.0,3.1,.,.,
O=C(COc1ccc([N+](=O)[O-])cc1)N/N=C/c1cc([N+](=O)[O-])ccc1N1CCOCC1,5.8,5.1,20.2,1.7,35.1*,.,29.8*,
CN(C)CCCNS(=O)(=O)c1ccc(N2CCN(Cc3ccc4c(c3)OCO4)CC2)c([N+](=O)[O-])c1,1.6,-0.5,16.5,-1.8,-2.1,.,.,
COc1ccc(NC(=O)COc2ccc(C(=O)OCC(=O)N(C(C)C)C(C)C)cc2OC)cc1,-0.2,1.0,-0.2,-1.0,4.2,.,.,
O=C(Cc1ccccc1)N1CCN(c2ccc([N+](=O)[O-])cc2)CC1,-1.5,2.6,0.7,-0.4,3.7,.,.,
O=C(NCc1cccnc1)c1cn(-c2ccccc2)nc1-c1ccccc1,0.7,7.0,-0.2,-3.3,-5.5,.,.,
Cc1ccc(OCc2cc(C(=O)N3CCC(Oc4cccnc4)CC3)no2)cc1C,0.5,-3.4,5.9,38.3*,47.9*,37.7*,38.3*,
O=c1[nH]n2c(=O)c3c([nH]c2c1N=Nc1cccc(C(F)(F)F)c1)CCCC3,71.2*,9.0,54.6*,16.3*,0.8,15.0*,.,PREPL inh cf=61.5*
O=C(c1cc(-c2ccc3c(c2)OCO3)on1)N1CCN(c2ccccc2)CC1,5.2,0.7,8.8,6.5,27.5*,.,15.6,
CC1=NN(c2ccccc2)C(=O)/C1=C/c1cccs1,0.4,-2.5,3.0,0.5,4.3,.,.,
CC(C)c1ccc(NC2=NCC(=O)N2Cc2cccs2)cc1,-0.8,0.4,5.7,-1.6,33.9*,.,26.4*,
COc1cc(/C=N/NC(=O)Cc2ccccc2)ccc1Oc1ccc([N+](=O)[O-])cc1[N+](=O)[O-],6.3,-10.3,19.6,-3.9,40.3*,.,31.4*,
COc1ccc2cc(S(=O)(=O)NCc3cccnc3)ccc2c1,-0.1,-3.4,-9.5,3.1,6.1,.,.,
Cc1c(Br)c([N+](=O)[O-])nn1CC(=O)Nc1ccc(Cc2ccncc2)cc1,-0.1,-0.1,34.2,23.4*,59.0*,34.6*,66.7*,
O=C1c2ccccc2C(=O)N1c1ccc(Cl)cc1,4.6,-3.0,7.3,3.4,5.2,.,.,
CC(=O)OC1C2CCC1C([N+]1(C)CCCCC1)CC2 (configuration not stated),-0.2,-6.3,-4.3,1.0,-0.7,.,.,
Cc1cccc(-c2nnc(SC(C)C(=O)N3CCOCC3)o2)c1 (configuration not stated),8.1,2.6,19.9,2.0,-5.6,.,.,
O=C1c2ccc(Oc3ccc4c(c3)C(=O)N(CCCO)C4=O)cc2C(=O)N1CCCO,-3.0,1.7,4.1,4.5,29.4*,.,15.3,
SMILES,PME-1 inh,Fam108B counter,PREPL inh,LYPLA1 counter,LYPLA2 counter,LYPLA1 conf,LYPLA2 conf,others
O=C(c1cc(COc2cccc(C(F)(F)F)c2)on1)N1CCC(Oc2cccnc2)CC1,7.6,-0.6,6.5,39.6*,34.7*,50.2*,37.7*,
O=c1[nH]c(CN2CCN(C/C=C/c3ccccc3)CC2)nc2cc(Cl)ccc12,0.8,2.5,-38.8,34.4*,32.0*,40.7*,31.1*,
O=C(O)CC(Sc1n[nH]c(=S)s1)C(=O)O (configuration not stated),-5.1,-1.3,-5.0,-2.7,-9.9,.,.,
Cc1ccc(CNc2ccc(N3CCOCC3)cc2)s1,2.2,-0.4,34.3,0.6,-0.2,.,.,
COC(=O)c1ccccc1-c1c2ccc(=N)cc-2oc2cc(N)ccc12,150.1*,.,151.3*,169.8*,191.5*,129.6*,154.6*,PREPL inh cf=151.1*
O=[N+]([O-])c1ccccc1-c1nc(-c2ccc(Br)o2)no1,2.5,-1.4,8.8,0.1,31.9*,.,29.4*,
CCOc1cc(CN2CCN(c3cccc(C(F)(F)F)c3)CC2)ccc1OC,-3.3,1.4,9.8,-0.5,-2.1,.,.,
O=C(O)CCN1C(=O)/C(=C/c2ccc(-c3nc4ccccc4s3)o2)SC1=S,14.6,10.8,20.5,4.0,-3.5,.,.,
